# Screening data (PubChem)
# Sampled rows, rich in hits. Any-hit rate of the full collection: about 21%.
# Cycloheximide cs: affects cycloheximide protein synthesis inhibition readout, counter-screen. cell reporter, cycloheximide protein synthesis inhibition counterscreen. max response, %. 300,000 tested, 12% active. AID 2314; in the data active = max response mostly above about 13%, no sharp cut-off; inactive = mostly below about 14%; also: read at 38.3 µM for the half of the compounds with a filed dose
# Shiga inhibitor: Shiga toxin inhibition; inhibition, % at 38.7 µM; Vero cells, Shiga toxin protein synthesis inhibition reporter; AID 2315; 290,000 tested, 9.2% active; in the data active = inhibition mostly above about 28%, no sharp cut-off; inactive = mostly below about 43%
# NS1 function inh: blocks influenza NS1 protein function. Potency, µM (series often up to 46.1 µM). 270,000 tested, 0.4% active. AID 2326; calls by dose curve; also: actives are rising curves; nearly all actives have a fitted effect of over 50% in size
#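 In this qHTS, NS1 from influenza A is expressed in budding yeast, where it slows growth. Cells are switched from glucose to 2% galactose medium (pH 6.0, -URA), treated with compound, and growth recovery is read at OD600.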
# Pf growth 96h: P. falciparum growth inhibition at 96 hours; P. falciparum luciferase reporter growth, 96 h; 320,000 tested, 6.9% active; Potency, µM (series often up to 28.7 µM), actives largely listed as inhibitors; AID 504834
#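 Readout is luminescence from an integrated firefly luciferase in P. falciparum. Red cells, 2% hematocrit and 0.05% parasitemia final, were cultured with compound through two parasite generations (96 hours) at 37 C, 5% CO2.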
# Pf growth 48h: P. falciparum growth inhibition at 48 hours (one generation); 310,000 tested, 5.9% active; Potency, µM (highest dose often 28.7 µM), actives largely listed as inhibitors; P. falciparum luciferase growth in erythrocytes, 48 h
#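 Growth was read as firefly luciferase luminescence after a 48 h, 37 C, 5% CO2 exposure of compounds to reporter-bearing P. falciparum cultures (0.1% parasitemia, 2% hematocrit final) in Albumax-supplemented RPMI 1640.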
# A number is an active result; n = inactive; u = inconclusive; x = not tested or not shown; [ ] = dose if it differs, or a comment. Unless noted, calls follow the shape of the dose curve; as a rule, active = well fitted inhibition curve with a large enough effect; inconclusive = small, poorly fitted or top-dose-only effect, or another doubt; inactive = no such curve, though single readings can be large or run the other way.
SMILES,Cycloheximide cs,Shiga inhibitor,NS1 function inh,Pf growth 96h,Pf growth 48h
CCOC(=O)C1CCCN(Cc2c(C(=O)N3CCCCC3)nc3c(C)cccn23)C1 (stereo not given),n,n,n,n,n
COC(=O)C(NC(=O)CNS(=O)(=O)c1ccc(Br)cc1)c1ccccc1 (stereo not given),n,n,x,n,10µM
CN(C(=O)c1ccc(-c2nn(C)c(=O)c3ccccc23)cc1)C1CCCCC1,n,n,n,n,12µM
COc1ccccc1C(=O)NNC(=O)c1ccc(F)cc1,57,65,n,n,n
Cc1oc2c(CN3CCCC3)c(O)ccc2c(=O)c1Oc1ccccc1Br,n,n,n,n,1.7µM
NNC(=S)Nc1ccccc1Cl,43,86,n,u,n
CC1(C)Cc2c(C#N)c(NCCN3CCOCC3)nc(-c3ccccc3)c2CO1,n,n,n,n,n
CC(CNS(=O)(=O)c1cc(Cl)ccc1Cl)CN(C)C (stereo not given),n,n,n,n,n
COc1ccc(CCC(=O)Nc2nccs2)cc1OC,n,n,n,n,n
NCCCC[C@H](NC(=O)[C@H](Cc1c[nH]c2ccccc12)NC(=O)[C@H](CC(=O)O)NC(=O)[C@H](Cc1cnc[nH]1)NC(=O)[C@H](CO)NC(=O)[C@H](Cc1c[nH]c2ccccc12)NC(=O)[C@H](Cc1cnc[nH]1)NC(=O)[C@@H]1CCC(=O)N1)C(=O)N1CCC[C@H]1C(=O)NCC(N)=O,n,n,x,x,x
C/C(=N/NC(=O)c1ccc(C)s1)c1cccnc1,34.1,71.2,n,n,n
Cc1nc(=O)c(-c2ccccc2)c(C)n1CCCCCC(=O)O,n,n,n,u,x
C/C(=N\NC(=O)CC1N=C(Cc2ccccc2)NNC1=O)c1ccc(Br)cc1 (stereo not given),n,n,n,u,n
COc1cccc(N2CC(C(=O)Nc3ccc(F)cc3)CC2=O)c1 (stereo not given),n,n,n,n,n
COCC(C)N1CCC(Oc2cccc(C(=O)NCCc3ccccc3)c2)CC1 (stereo not given),59,107,n,n,n
O=C(NNC(=O)c1cccs1)c1ccc(Cl)c([N+](=O)[O-])c1,n,n,n,n,n
CCCNC(=O)Nc1nccs1,n,n,n,x,n
Cc1ccc(/C=N\NC(=O)C2CC(=O)N(c3ccccc3)C2)o1 (stereo not given),24,n,n,n,n
COc1cc(NC(=O)COc2cc(O)c3c(c2)OC(C)(C)CC3=O)cc(OC)c1,n,n,n,u,n
CCOc1ccc(N2C(=O)CC(Sc3nnnn3-c3ccccc3)C2=O)cc1 (stereo not given),18.0,n,x,n,n
Cc1cc(NC(=O)Nc2ccc(F)cc2)no1,26,69,n,u,n
COc1ccc(-c2nnc(N3CCOCC3)c3ccccc23)cc1,n,n,n,13µM,n
CCCNS(=O)(=O)c1ccc(CCC(=O)NCCc2ccc(OC)c(OC)c2)cc1,n,n,n,n,n
C=C(C)COc1ccc(-c2nc(N)ncc2Oc2ccc(OC)cc2)c(O)c1,n,n,n,n,u
O=[N+]([O-])c1ccc(C2CC(c3ccccc3)=Nc3ccccc3S2)cc1 (stereo not given),56.5,66.8,n,n,u
SMILES,Cycloheximide cs,Shiga inhibitor,NS1 function inh,Pf growth 96h,Pf growth 48h
CCc1ccc(NC(=O)C(C)Sc2nc(-c3ccco3)c(C#N)c(=O)[nH]2)cc1 (stereo not given),n,n,n,n,n
COc1ccc(-c2nc(CN3CCN(C(=O)c4ccco4)CC3)c(C)o2)c(F)c1,n,n,n,u,u
COc1ccc(NC(=O)CS(=O)(=O)c2ccccc2Cl)cc1,16.3,n,n,n,n
Cc1cc(C)n2ncc(/C(N)=N/OC(=O)c3ccccc3F)c2n1,25,50,n,n,n
CC(C)CNC(=O)C(=O)N/N=C/c1cccs1,27.8,n,n,n,n
COc1cc(OC)cc(C(=O)NCC(=O)N2CCCCC2)c1,n,n,n,n,n
O.O.O.O.O.O.O.O=S(=O)([O-])[O-].[Co+2],x,x,x,1.7µM,6.7µM
O=C1CCC(/C=C/c2ccccc2)=NN1Cc1ccc(F)cc1,n,n,x,n,n
COc1ccc(-c2nnc(Nc3nc4c(OC)cccc4s3)o2)c(OC)c1,18,43,n,n,10µM
N=c1n(CCN2CCCCC2)c2ccccc2n1CC(O)COc1ccccc1 (stereo not given),n,n,n,n,u
O=C(NCc1csc(-c2cccs2)n1)C1CCC1,38,48,n,n,n
COc1ccc(/C=N/NC(=O)CNC(=O)COc2ccccc2)cc1,n,n,n,n,n
O=C(NNC(=O)C(Cl)Cl)c1cnn(-c2ccccc2)c1C(F)(F)F,n,n,n,n,n
Cc1ccc(OCCC(=O)Nc2ccc3c(c2)OCO3)cc1,x,x,x,n,n
CCOc1ccccc1C(=O)N(C)CC(=O)Nc1ccc(OC)cc1,n,n,n,n,n[0.00184 µM]
Cc1cc(=O)[nH]c(NN=C2C3CC4CC(C3)CC2C4)n1,18,n,n,u,n
Cc1ccc(NC(=O)CCNC(=O)c2ccc(Cl)cc2)cc1C,n,n,n,n,n
COc1ccccc1/C=C/C(=O)N1CCOCC1,n,n,n,n,x
COc1ccc(C(C(=O)NCC2CCCO2)N(C(=O)CNC(=O)c2cccs2)c2ccc(C(C)=O)cc2)cc1OC (stereo not given),n,n,n,u,12µM
CCS(=O)(=O)Nc1ccc(NC(C)=O)cc1,n,n,n,n,x
O=C(NNC(=O)c1cccs1)c1cccc(F)c1,n,n,n,u,n
O=C(Nc1ccc(N=Nc2ccccc2)cc1)c1ccccc1Cl,27,73,n,n,n
CN(Cc1ccon1)C(=O)c1ccc2nc(Cc3cccc(Cl)c3)oc2c1,n,n,n,13µM,n
Cc1ccc(-n2c(SCC(=O)NCc3ccco3)nc3sc(C)c(C)c3c2=O)cc1,n,n,u,x,n
CC(C)CC(OC(=O)c1cccs1)C(=O)NCc1ccco1 (stereo not given),n,n,n,n,13µM
COC(=O)C1CSC(c2ccc(Cl)cc2)N1C(=O)c1ccccc1 (stereo not given),n,n,n,n,n
COc1ccc(CC(=O)NC(C)CCc2ccccc2)cc1OC (stereo not given),n,n,n,n,n
Nc1c(C(=O)O)cnc2c(-c3ccc(Cl)cc3)cnn12,27,n,x,n,n
Cc1cccc(C)c1OCC(=O)NCc1nnc(SCC(=O)NC2CCCCC2)n1C,n,n,n,n,12µM
